# Source: PubChem BioAssay AID1159580 (chemical genetic matrix, 2015)
# Screen size: about 5,500 compounds; about 2,000 (36%) were called active. Another 18% or so got no clear call; they are omitted. The list shows a part of the results. Values without a mark were called inactive. Rule as the data show it: active = normalized growth mostly below about 0.91 (no sharp cut-off); inconclusive = no clear call, values can overlap the other calls; inactive = mostly above about 0.92.
# Assay: chemical genetic growth profiling, strain panel (AID 1159580);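 also: tested at 20 µM; growth read once vehicle control cultures reached saturation at 30 °C; 1 = growth at the plate median or of vehicle wells; lower values mean less growth of the strain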
# Details: growth OD
smiles,measurement,setting,value
COc1ccccc1-c1cc(=O)c2c(OC)cccc2o1,normalized growth,"S. cerevisiae deletion strains, locus YBR021W, strain FUR4, hits give low values",0.99
same,normalized growth,"S. cerevisiae deletion strains, locus YBR229C, strain ROT2, hits give low values",0.973
same,normalized growth,"S. cerevisiae deletion strains, locus YCL029C, strain bik1, hits give low values",1
same,normalized growth,"S. cerevisiae deletion strains, locus YDL035C, strain GPR1, hits give low values",0.953
same,normalized growth,"S. cerevisiae deletion strains, locus YDL074C, strain BRE1, hits give low values",0.923
same,normalized growth,"S. cerevisiae deletion strains, locus YDL101C, strain DUN1, hits give low values",0.966
same,normalized growth,"S. cerevisiae deletion strains, locus YDL185W, strain tfp1, hits give low values",0.987
same,normalized growth,"S. cerevisiae deletion strains, locus YDL192W, strain arf1, hits give low values",0.892 (active)
same,normalized growth,"S. cerevisiae deletion strains, locus YDR101C, strain arx1, hits give low values",0.987
same,normalized growth,"S. cerevisiae deletion strains, locus YDR162C, strain NBP2, hits give low values",0.95
same,normalized growth,"S. cerevisiae deletion strains, locus YDR318W, strain mcm21, hits give low values",0.935
same,normalized growth,"S. cerevisiae deletion strains, locus YDR388W, hits give low values",0.985
same,normalized growth,"S. cerevisiae deletion strains, locus YDR502C, strain sam2, hits give low values",0.944
same,normalized growth,"S. cerevisiae deletion strains, locus YEL061C, strain CIN8, hits give low values",0.977
same,normalized growth,"S. cerevisiae deletion strains, locus YER110C, hits give low values",0.977
same,normalized growth,"S. cerevisiae deletion strains, locus YER155C, strain BEM2, hits give low values",1.01
same,normalized growth,"S. cerevisiae deletion strains, locus YER167W, strain BCK2, hits give low values",0.996
same,normalized growth,"S. cerevisiae deletion strains, locus YGL078C, strain dbp3, hits give low values",0.983
same,normalized growth,"S. cerevisiae deletion strains, locus YGL086W, strain mad1, hits give low values",0.99
same,normalized growth,"S. cerevisiae deletion strains, locus YGL248W, strain PDE1, hits give low values",0.942
same,normalized growth,"S. cerevisiae deletion strains, locus YGR078C, strain PAC10, hits give low values",0.938
same,normalized growth,"S. cerevisiae deletion strains, locus YGR135W, strain pre9, hits give low values",0.915
same,normalized growth,"S. cerevisiae deletion strains, locus YGR252W, strain gcn5, hits give low values",0.776
same,normalized growth,"S. cerevisiae deletion strains, locus YHR030C, strain SLT2, hits give low values",0.991
same,normalized growth,"S. cerevisiae deletion strains, locus YHR079C, strain IRE1 (second series), hits give low values",0.979
same,normalized growth,"S. cerevisiae deletion strains, locus YHR094C, strain hxt1, hits give low values",0.996
same,normalized growth,"S. cerevisiae deletion strains, locus YHR129C, strain ARP1, hits give low values",0.967
same,normalized growth,"S. cerevisiae deletion strains, locus YHR200W, strain rpn10, hits give low values",0.98
same,normalized growth,"S. cerevisiae deletion strains, locus YIL066C, strain RNR3, hits give low values",0.961
same,normalized growth,"S. cerevisiae deletion strains, locus YIL073C, strain SPO22, hits give low values",0.931
same,normalized growth,"S. cerevisiae deletion strains, locus YIL125W, strain kgd1, hits give low values",1.01
same,normalized growth,"S. cerevisiae deletion strains, locus YIR030C, strain dcg1, hits give low values",0.969
same,normalized growth,"S. cerevisiae deletion strains, locus YJL095W, strain BCK1, hits give low values",0.773 (active)
same,normalized growth,"S. cerevisiae deletion strains, locus YJL134W, strain LCB3, hits give low values",0.988
same,normalized growth,"S. cerevisiae deletion strains, locus YJL168C, strain set2, hits give low values",0.971
same,normalized growth,"S. cerevisiae deletion strains, locus YJL187C, strain SWE1 (second series), hits give low values",0.954
same,normalized growth,"S. cerevisiae deletion strains, locus YJR043C, strain POL32, hits give low values",0.999
same,normalized growth,"S. cerevisiae deletion strains, locus YJR075W, strain HOC1, hits give low values",0.987
same,normalized growth,"S. cerevisiae deletion strains, locus YKL009W, strain mrt4, hits give low values",0.968
same,normalized growth,"S. cerevisiae deletion strains, locus YKL068W, hits give low values",0.993
same,normalized growth,"S. cerevisiae deletion strains, locus YKL085W, strain MDH1 (second series), hits give low values",0.982
same,normalized growth,"S. cerevisiae deletion strains, locus YKL085W, strain MDH1, hits give low values",0.982
same,normalized growth,"S. cerevisiae deletion strains, locus YKL190W, strain CNB1, hits give low values",0.972
same,normalized growth,"S. cerevisiae deletion strains, locus YKR001C, strain vps1, hits give low values",0.916
same,normalized growth,"S. cerevisiae deletion strains, locus YLR039C, strain RIC1, hits give low values",0.872
same,normalized growth,"S. cerevisiae deletion strains, locus YLR058C, strain SHM2, hits give low values",0.96
same,normalized growth,"S. cerevisiae deletion strains, locus YLR102C, strain apc9, hits give low values",0.988
same,normalized growth,"S. cerevisiae deletion strains, locus YLR262C, strain YPT6, hits give low values",0.815
same,normalized growth,"S. cerevisiae deletion strains, locus YLR268W, strain sec22, hits give low values",0.98
same,normalized growth,"S. cerevisiae deletion strains, locus YLR330W, strain CHS5, hits give low values",0.976
same,normalized growth,"S. cerevisiae deletion strains, locus YLR342W, strain FKS1 (second series), hits give low values",0.894
same,normalized growth,"S. cerevisiae deletion strains, locus YLR371W, strain rom2, hits give low values",0.979
same,normalized growth,"S. cerevisiae deletion strains, locus YLR418C, strain cdc73, hits give low values",0.77 (active)
same,normalized growth,"S. cerevisiae deletion strains, locus YML016C, strain PPZ1, hits give low values",0.983
same,normalized growth,"S. cerevisiae deletion strains, locus YML032C, strain rad52, hits give low values",0.951
same,normalized growth,"S. cerevisiae deletion strains, locus YML124C, strain tub3, hits give low values",0.983
same,normalized growth,"S. cerevisiae deletion strains, locus YMR078C, strain ctf18, hits give low values",0.969
same,normalized growth,"S. cerevisiae deletion strains, locus YMR223W, strain ubp8, hits give low values",0.916
same,normalized growth,"S. cerevisiae deletion strains, locus YMR263W, strain SAP30, hits give low values",0.958
same,normalized growth,"S. cerevisiae deletion strains, locus YMR307W, strain GAS1, hits give low values",0.72
same,normalized growth,"S. cerevisiae deletion strains, locus YNL067W, strain RPL9B, hits give low values",0.982
same,normalized growth,"S. cerevisiae deletion strains, locus YNL153C, strain GIM3, hits give low values",0.974
same,normalized growth,"S. cerevisiae deletion strains, locus YNL233W, strain BNI4, hits give low values",0.922
same,normalized growth,"S. cerevisiae deletion strains, locus YNL250W, strain rad50, hits give low values",0.999
same,normalized growth,"S. cerevisiae deletion strains, locus YNL271C, strain bni1, hits give low values",0.969
same,normalized growth,"S. cerevisiae deletion strains, locus YNL298W, strain CLA4, hits give low values",0.965
same,normalized growth,"S. cerevisiae deletion strains, locus YNL307C, strain MCK1, hits give low values",0.88 (active)
same,normalized growth,"S. cerevisiae deletion strains, locus YNL322C, strain KRE1, hits give low values",0.978
same,normalized growth,"S. cerevisiae deletion strains, locus YNR052C, strain pop2, hits give low values",0.958
same,normalized growth,"S. cerevisiae deletion strains, locus YOL006C, strain TOP1, hits give low values",0.762
same,normalized growth,"S. cerevisiae deletion strains, locus YOL012C, strain htz1",1.44
same,normalized growth,"S. cerevisiae deletion strains, locus YOL147C, strain pex11, hits give low values",0.975
same,normalized growth,"S. cerevisiae deletion strains, locus YOR061W, strain CKA2, hits give low values",0.972
same,normalized growth,"S. cerevisiae deletion strains, locus YOR069W, strain VPS5, hits give low values",0.982
same,normalized growth,"S. cerevisiae deletion strains, locus YOR136W, strain idh2, hits give low values",1
same,normalized growth,"S. cerevisiae deletion strains, locus YOR144C, strain elg1, hits give low values",0.996
same,normalized growth,"S. cerevisiae deletion strains, locus YOR184W, strain ser1, hits give low values",0.837 (active)
same,normalized growth,"S. cerevisiae deletion strains, locus YOR316C, strain cot1, hits give low values",0.992
same,normalized growth,"S. cerevisiae deletion strains, locus YPL241C, strain CIN2, hits give low values",0.974
same,normalized growth,"S. cerevisiae deletion strains, locus YPR119W, strain clb2, hits give low values",0.982
same,normalized growth,"S. cerevisiae deletion strains, locus YPR141C, strain kar3, hits give low values",0.987
same,normalized growth,"S. cerevisiae deletion strains, locus YPR163C, strain tif3, hits give low values",0.964
same,normalized growth,"S. cerevisiae deletion strains, locus YPR167C, strain met16, hits give low values",0.969
same,normalized growth,"S. cerevisiae deletion strains, strain wtn01, hits give low values",1
same,normalized growth,"S. cerevisiae strains, strain wild type, hits give low values",0.975
